HP1b binding inh: blocks HP1-beta chromodomain binding to methylated histone tails. P83916. AlphaScreen HP1-beta / biotin-H3K9me3 peptide binding. Potency, µM (series often up to 114 µM), for inactives: at the highest dose activity change, negative = inhibition, hits mostly inhibitors. actives 0.56% (n = 390,000). AID 540317; also: nearly all actives have a fitted effect of over 70% in size
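AlphaScreen: HP1-beta (50 nM) preformed 30 min with biotin-H3(1-18)K9me3 peptide (50 nM) in PBS pH 7.4, 0.01% Tween-20. Compound added for 30 min at RT, then streptavidin donor/nickel chelate acceptor beads (10 ug/mL) for 30 min.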
Sfp inh: Sfp phosphopantetheinyl transferase inhibition. Q9F4F7. Biochemical Sfp PPTase activity, qHTS. Potency, µM, without a hit: largest response in the series, negative = inhibition, hits mostly inhibitors. actives 3.5% (n = 310,000);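 also: the enzyme is Sfp with the accession as filed and its product quenches rhodamine fluorescence; 0% = enzyme reaction without inhibitor and -100% = no enzyme wells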
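With Hepes-Na pH 7.6 buffer containing 10 mM MgCl2, Sfp (15 nM) modified BHQ-2-YbbR (12.5 uM) using rhodamine-CoA (5 uM). Two reads 30 minutes apart at 525/598 nm yielded each well's rate.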
JMJD2A Tudor inh: blocks the human JMJD2A Tudor domain | O75164 | AlphaScreen JMJD2A-Tudor / H3K4me3 peptide binding | Potency, µM (series often up to 114 µM), without a hit: at the highest dose activity change, negative = inhibition, usual class: inhibitors | actives 4.4% (n = 390,000) | AID 504339; also: % is scaled to controls: 0 for no effect and ±100 for the full control effect; nearly all actives have a fitted effect of over 50% in size
G9a block: blocks human histone lysine methyltransferase G9a; G9a H3K9 monomethylation, AlphaScreen, 2 h; Potency, µM (highest dose often 102 µM), without a hit: at the highest dose activity, negative = inhibition, usual class: inhibitors; actives 8.8% (n = 350,000); also: % is scaled to controls: 0 for no effect and ±100 for the full control effect; nearly all actives have a fitted effect of over 75% in size
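Enzyme 20 nM + cpd, 15 min RT; add b-H3K9 pep 500 nM / SAM 20 uM; 2 h RT; anti-H3K9me1 Ab 0.5 ug/mL + SA donor / anti-rabbit acceptor beads 20 ug/mL each, 10 min; AlphaScreen read.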
BAZ2B block: BAZ2B (human) inhibition; Q9UIF8; AID 504333; actives 4.4% (n = 360,000); Potency, µM (titrated, usually from 114 µM), inactives show top-dose activity change, negative = inhibition, most hits filed as inhibitors; AlphaScreen BAZ2B-H3K14Ac peptide displacement; also: % is scaled to controls: 0 for no effect and ±100 for the full control effect; nearly all actives have a fitted effect of over 60% in size
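Inhibition is scored as reduced AlphaScreen emission. The BAZ2B/b-H3(5-23)K14Ac complex (50 nM each) in PBS pH 7.4, 0.01% Tween-20 meets compound (up to 110 uM) for 30 min at RT before bead addition.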
L3MBTL1 inh: inhibitors of human L3MBTL1; actives 0.66% (n = 230,000); AlphaScreen L3MBTL1–H3K9me1 peptide binding; Potency, µM (doses to about 57.1 µM), for the others: at the highest dose activity, negative = inhibition, hits mostly inhibitors; also: % is scaled to controls: 0 for no effect and ±100 for the full control effect; nearly all actives have a fitted effect of over 60% in size
Target sequence (Q9Y468 whole entry, looked up): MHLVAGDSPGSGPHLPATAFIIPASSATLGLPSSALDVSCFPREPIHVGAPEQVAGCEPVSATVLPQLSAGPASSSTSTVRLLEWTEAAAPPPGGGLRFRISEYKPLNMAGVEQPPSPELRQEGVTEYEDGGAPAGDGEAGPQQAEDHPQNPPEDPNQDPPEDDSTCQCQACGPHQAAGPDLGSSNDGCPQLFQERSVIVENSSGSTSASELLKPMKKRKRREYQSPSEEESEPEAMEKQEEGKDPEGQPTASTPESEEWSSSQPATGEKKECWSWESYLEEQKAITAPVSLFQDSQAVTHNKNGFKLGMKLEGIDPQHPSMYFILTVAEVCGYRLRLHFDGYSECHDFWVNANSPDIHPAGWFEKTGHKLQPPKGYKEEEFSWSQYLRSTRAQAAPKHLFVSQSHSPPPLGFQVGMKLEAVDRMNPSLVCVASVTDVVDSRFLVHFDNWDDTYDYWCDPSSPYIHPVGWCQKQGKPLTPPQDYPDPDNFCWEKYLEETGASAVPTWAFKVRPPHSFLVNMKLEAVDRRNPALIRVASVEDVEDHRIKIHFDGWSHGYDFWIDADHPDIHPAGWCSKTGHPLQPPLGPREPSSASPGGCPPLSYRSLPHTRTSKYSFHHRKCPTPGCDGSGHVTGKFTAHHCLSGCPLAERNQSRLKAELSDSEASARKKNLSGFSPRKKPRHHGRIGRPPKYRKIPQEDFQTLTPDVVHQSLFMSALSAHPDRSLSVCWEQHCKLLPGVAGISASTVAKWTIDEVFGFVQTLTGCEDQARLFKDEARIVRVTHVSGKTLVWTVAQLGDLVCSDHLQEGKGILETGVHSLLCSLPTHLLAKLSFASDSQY
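Read-out is AlphaScreen signal from streptavidin donor and nickel chelate acceptor beads (10 ug/mL final each) bridging L3MBTL1 (50 nM) and biotinylated K9-monomethylated H3(1-15) peptide (75 nM), after 30 min compound exposure at room temperature.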
Starred values were filed as active, the others as inactive; ? = inconclusive; nt = not tested or not shown; ! = not confirmed by another sample; [ ] = another dose, or the depositor's remark. Most compounds without a hit are left out; they make up all but 12% or so of the library. Calls follow the shape of the dose curve; as a rule, active = well fitted curve in the direction sought with a large enough effect; inconclusive = small, poorly fitted or top-dose-only effect, or another doubt; inactive = no such curve, though single readings can be large; an effect the other way counts as inactive or inconclusive. Potency is read from the fitted curve at half-maximal effect.

SMILES	HP1b binding inh	Sfp inh	JMJD2A Tudor inh	G9a block	BAZ2B block	L3MBTL1 inh
COc1ccc(-c2nc3c(c4c2C[C@H](c2ccccc2)OC4)CN(S(=O)(=O)c2ccc4c(c2)OCCN4C)CC3)c(C)c1	nt	-5%	nt	nt	nt	nt
Cc1ccc(/C=N\NC(=O)c2csnn2)cc1	-11%	10µM*	-9%[11.4 µM]	nt	8%	-6%
Cc1cc(NCCC(C)C)n2nc(C)c(-c3ccccc3)c2n1	169%	56µM*	57%	69%[59 µM]	48%	nt
O=C(O)CCN1/C(=C/C=Nc2ccccc2)Oc2ccccc21	28%	-14%	56µM*	?	nt	0%
Cn1c(=O)n(-c2cccc(Cl)c2)c(=O)n1C	34%	15%	-8%	7%[59 µM]	4%	-8%
Cc1ccc(C(=O)CNc2cccc([N+](=O)[O-])c2)cc1	47%	5%	-5%	?	0%	nt
COc1ccc(CN2CCN(C(=O)c3cccs3)CC2)cc1	?	-24%	1.3µM*	10µM*	56µM*	3%
CC1(C)CC(NC(=O)c2ccc(Cl)cc2)CC(C)(C)N1	1%	17%	-18%	17%	3%	10%
Oc1ccc(Br)cc1C1C=C(c2ccc3c(c2)OCO3)NC(c2cccc(F)c2)N1 (centres undefined)	6%	nt	?	nt	nt	nt
CCOc1ccccc1NC(=S)N1CCN(c2ccc(O)cc2)CC1	-11%	-19%	?	35µM*	-14%	nt
COCCCNC(=O)c1c(NC(=O)Cc2coc3c(C)c(C)ccc23)sc2c1CCCC2	20%	nt	-7%	-2%[59 µM]	-15%	nt
CCOC(=O)c1c(NC(=O)c2cc(C(C)C)on2)sc(C)c1C	-1%	nt	15%	20µM*	-4%	nt
S=c1[nH]nc(COc2ccc(Cl)cc2)n1C1CCCCC1	21%	16%	-18%	?	15%	8%
O=C(O)c1ccccc1C(=O)Nc1cc(C(F)(F)F)ccc1N1CCCC1	?	-1%	?	-8%	-32%	nt
O=C(NCc1ccncc1)C(=O)C1C(=O)Nc2ccccc21 (centres undefined)	-4%	7%	?	-48%	?	22%
c1csc(Cc2nn3c(-c4ccncc4)nnc3s2)c1	45%	?	?	13µM*	?	?
CCn1c(SCc2nc3ccccc3c(=O)[nH]2)nc2ccccc2c1=O	27%	-4%	-4%	6%[59 µM]	-3%	24%[11.4 µM]
Cc1ccc(NC(=O)CN2C(=O)S/C(=C\c3ccc(-c4cccc(C(=O)O)c4C)o3)C2=O)cc1C	35µM*	45µM*	18µM*	18µM*	16µM*	-4%
CC(=O)N1CCC2(CC1)CCN(C(=O)Nc1cccc(C#N)c1)CC2	nt	13%	nt	-5%[12.7 µM]	nt	nt
CCC(C)CCCCCCCCCCC(=O)O (centres undefined)	58%	nt	50µM*	nt	nt	nt
O=C(O)/C=C/c1cn(-c2ccccc2)nc1-c1cc2ccccc2oc1=O	31%	6%	-3%	nt	1%	12%
O=C(NNC1=NCCC1)C1CC1	-18%	-6%	-35%[57.1 µM]	13µM*	?	-27%
CN1C(=O)/C(=C2\SC(N)=NC2=O)c2ccccc21	-6%	56µM*	?	?	-30%	nt
C=CCn1c(CSc2nc3ccccc3s2)n[nH]c1=S	4%	-7%	50µM*	4.5µM*	10%	34%
Cc1cccc(-c2nc3c4ccccc4nc(NCc4ccccc4Cl)n3n2)c1	76%	nt	3%	55%[59 µM]	?	nt
SMILES	HP1b binding inh	Sfp inh	JMJD2A Tudor inh	G9a block	BAZ2B block	L3MBTL1 inh
CN(C)c1ccc(CN(CC2CCCO2)C(=O)c2ccc(Br)cc2)cc1 (centres undefined)	?	nt	50µM*	14µM*	40µM*	nt
COc1ccc(C2C=C(c3ccccc3)Nc3nc(NC(C)=O)nn32)cc1 (centres undefined)	27%	-7%	-10%	?	50µM*!	nt
N#Cc1c(-c2ccco2)nc(SCC(=O)Nc2cccc(Cl)c2)[nH]c1=O	14%	50µM*	?	35µM*	-12%	-14%
CN(C)S(=O)(=O)c1cc(NC(=O)CNCCN2CCOCC2)ccc1Cl	26%	?	28µM*	10µM*	50µM*	-4%
N#Cc1c(SCC(=O)Nc2ccccc2C(F)(F)F)sc2c(O)cc(=O)[nH]c12	14%	14µM*	-14%	-15%[59 µM]	-24%	nt
CCOc1cc(CNCCc2ccc(S(N)(=O)=O)cc2)ccc1OCc1ccccc1	24%	11µM*	-6%	10%	?	-5%
CCN(CC)S(=O)(=O)c1ccc2c(c1)c(=O)c(C(=O)N1CCN(c3ccc(OC)cc3)CC1)cn2C	-8%	nt	-18%	?	nt	nt
O=C(c1cnccn1)N1CCC2(CC1)CN(c1cccc(-c3ccccc3)c1)C2	nt	-22%	nt	28%[12.7 µM]	nt	nt
O=C(C1CCN(Cc2ccc(F)cc2)CC1)N1CCN(C/C=C/c2ccccc2)CC1	?	-20%	20µM*	50µM*	50µM*	nt
O=C(COC(=O)/C=C/c1ccco1)NC1CCCCC1	-37%	nt	?	15%[12.7 µM]	-3%	-9%
Cc1cc2c(s1)c1cnn(Cc3cc(F)ccc3C)c(=O)c1n2C	nt	nt	-5%	nt	nt	nt
Cc1ccc(-c2ccc(S(=O)(=O)N3CCCC3)cc2)cc1	35%	11%	-4%	?	-3%	7%
COc1ccc(N2CC(C(=O)Nc3nnc(SCc4ccccn4)s3)CC2=O)cc1 (centres undefined)	22%	-14%	-15%	50µM*	-6%	5%
CCOc1ccc(CCNC(=O)c2ccc(-c3nc(COc4ccc(C)cc4)c(C)o3)cc2)cc1	19%	nt	-9%	11%[59 µM]	3%	nt
CC(C)[C@H](N)c1cn([C@@H](CO)C(=O)N2CCNCC2)nn1	15%	nt	-31%	27%[2.33 µM]	?	-12%
O=C(CCOc1ccccc1)N(Cc1cccnc1)c1nc2c(F)cccc2s1	44%	nt	-14%	6%[59 µM]	-17%	nt
COc1cc2[nH]c(=O)n(C3CCCCC3)c(=O)c2cc1OC	27%	12%	-22%	27%[12.7 µM]	7%	nt
O=C(NCCCN1CCCCC1)c1ccc2c(c1)ncn2C1CCCC1	43%	3%	-8%	45µM*	-19%	nt
COc1ccc(NC(=O)c2c(NCc3cccs3)sc3c2CCCC3)c(OC)c1	-4%	nt	?	?	?	nt

Source: PubChem BioAssay
